Holding throughout (test): DAPPL (digital affinity profiling via proximity ligation, sequencing); 10 mM Tris-HCl pH 7.5, 50 mM NaCl, 1 mM DTT, 4% glycerol, room temperature, 30 min; GST-TFs on glutathione beads, 16-mer random dsDNA library, 0.1% formaldehyde crosslink after washing; high values mean tight binding
Conditions in all cases: protein: recombinant; tags: N-terminal GST; dsDNA, one strand shown

For one assay, the target named is T1, ELK1 (Homo sapiens, UniProt P19419 1-428).
T1 sequence: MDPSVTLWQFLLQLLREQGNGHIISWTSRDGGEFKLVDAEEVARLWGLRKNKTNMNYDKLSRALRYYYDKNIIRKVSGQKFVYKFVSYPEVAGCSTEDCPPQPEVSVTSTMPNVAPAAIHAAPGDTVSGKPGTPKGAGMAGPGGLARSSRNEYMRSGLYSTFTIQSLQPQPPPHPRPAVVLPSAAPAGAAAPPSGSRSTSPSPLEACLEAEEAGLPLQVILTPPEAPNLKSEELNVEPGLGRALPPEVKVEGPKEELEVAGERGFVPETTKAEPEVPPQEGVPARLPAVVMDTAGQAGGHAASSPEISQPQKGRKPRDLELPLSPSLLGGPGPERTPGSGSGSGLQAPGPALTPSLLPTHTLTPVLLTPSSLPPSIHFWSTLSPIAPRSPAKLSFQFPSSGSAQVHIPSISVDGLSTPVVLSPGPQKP
The method, boiled down:
(§1)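 Beads coated with glutathione captured GST-fused human transcription factors that had been expressed in yeast, and the factors were then given DNA barcodes and pooled with a tag-only sample. The pools were incubated with 200 nmole of a random double-stranded 16-mer DNA library in Tris/NaCl/DTT/glycerol buffer for 30 min at room temperature, washed, crosslinked with 0.1% formaldehyde and proximity-ligated with BsaI/T4 ligase at 37 °C for 1 h. PCR amplification and Illumina NextSeq500 sequencing came last. Binding signal is each hexamer's read frequency for a factor divided by its frequency for the tag-only sample.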

The next assay concerns the target T2, GABPA (Homo sapiens, UniProt Q06546 1-454).
T2 sequence: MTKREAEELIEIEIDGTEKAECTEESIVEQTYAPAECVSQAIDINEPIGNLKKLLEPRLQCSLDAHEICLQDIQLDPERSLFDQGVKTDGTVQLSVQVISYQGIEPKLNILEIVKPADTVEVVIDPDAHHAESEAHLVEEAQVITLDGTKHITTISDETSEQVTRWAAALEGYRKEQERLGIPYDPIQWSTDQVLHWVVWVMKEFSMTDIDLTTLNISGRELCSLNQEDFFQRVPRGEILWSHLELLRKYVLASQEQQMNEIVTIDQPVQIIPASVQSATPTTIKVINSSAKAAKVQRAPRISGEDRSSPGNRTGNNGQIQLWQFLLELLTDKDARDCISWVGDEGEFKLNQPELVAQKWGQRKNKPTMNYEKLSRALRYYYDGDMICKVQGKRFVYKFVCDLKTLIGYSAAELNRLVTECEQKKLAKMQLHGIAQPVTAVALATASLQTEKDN
The procedure, abridged: as §1

Another assay deals with T3, ERG (Homo sapiens, UniProt P11308 1-479).
T3 sequence: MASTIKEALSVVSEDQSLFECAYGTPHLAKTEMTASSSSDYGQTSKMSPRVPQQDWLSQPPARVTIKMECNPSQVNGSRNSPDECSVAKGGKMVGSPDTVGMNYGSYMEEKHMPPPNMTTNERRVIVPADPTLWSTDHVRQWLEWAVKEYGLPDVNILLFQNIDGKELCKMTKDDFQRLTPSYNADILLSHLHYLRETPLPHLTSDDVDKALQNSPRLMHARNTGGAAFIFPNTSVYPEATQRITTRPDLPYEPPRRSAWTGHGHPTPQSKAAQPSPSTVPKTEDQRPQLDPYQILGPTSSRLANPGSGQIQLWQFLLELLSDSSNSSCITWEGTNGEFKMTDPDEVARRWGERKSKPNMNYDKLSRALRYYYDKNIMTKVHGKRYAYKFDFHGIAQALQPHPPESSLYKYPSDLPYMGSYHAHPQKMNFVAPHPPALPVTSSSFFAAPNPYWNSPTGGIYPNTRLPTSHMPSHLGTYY
The method, boiled down:
as §1

The next assay has as its target ELF1 (Homo sapiens, UniProt P32519 1-619). The procedure, abridged:
as §1

The target of the next assay is T4, EHF (Homo sapiens, UniProt Q9NZC4 1-300).
T4 sequence: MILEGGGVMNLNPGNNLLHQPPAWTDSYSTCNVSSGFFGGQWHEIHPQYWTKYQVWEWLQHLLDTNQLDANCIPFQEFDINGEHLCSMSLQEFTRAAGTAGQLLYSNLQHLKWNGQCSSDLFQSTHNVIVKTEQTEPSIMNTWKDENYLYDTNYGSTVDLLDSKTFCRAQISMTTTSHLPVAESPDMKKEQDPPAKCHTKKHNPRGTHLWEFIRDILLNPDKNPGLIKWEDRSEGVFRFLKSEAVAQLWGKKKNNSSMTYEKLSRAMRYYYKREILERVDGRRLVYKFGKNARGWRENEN
The procedure, abridged: as §1

The target of another assay is SPI1 (Homo sapiens, UniProt P17947 1-270). The procedure, abridged:
as §1

The target in a further assay is SPIB (Homo sapiens, UniProt Q01892 1-262). The procedure, abridged:
as §1

The next assay deals with T5, FEV (Homo sapiens, UniProt Q99581 1-238).
T5 sequence: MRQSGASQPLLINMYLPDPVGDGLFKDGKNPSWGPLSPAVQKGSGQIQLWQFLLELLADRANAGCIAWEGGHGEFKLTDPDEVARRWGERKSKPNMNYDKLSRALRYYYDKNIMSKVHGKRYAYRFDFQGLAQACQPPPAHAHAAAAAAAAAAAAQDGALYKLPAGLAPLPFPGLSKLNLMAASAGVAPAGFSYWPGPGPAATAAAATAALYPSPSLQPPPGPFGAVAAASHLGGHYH
The method, boiled down: as §1

The target in another assay is ETV5 (Homo sapiens, UniProt P41161 1-510). The method, boiled down:
as §1

The target of a further assay is ELF4 (Homo sapiens, UniProt Q99607 1-663). The procedure, abridged: as §1
Sequence of ELF4 (Q99607 whole entry): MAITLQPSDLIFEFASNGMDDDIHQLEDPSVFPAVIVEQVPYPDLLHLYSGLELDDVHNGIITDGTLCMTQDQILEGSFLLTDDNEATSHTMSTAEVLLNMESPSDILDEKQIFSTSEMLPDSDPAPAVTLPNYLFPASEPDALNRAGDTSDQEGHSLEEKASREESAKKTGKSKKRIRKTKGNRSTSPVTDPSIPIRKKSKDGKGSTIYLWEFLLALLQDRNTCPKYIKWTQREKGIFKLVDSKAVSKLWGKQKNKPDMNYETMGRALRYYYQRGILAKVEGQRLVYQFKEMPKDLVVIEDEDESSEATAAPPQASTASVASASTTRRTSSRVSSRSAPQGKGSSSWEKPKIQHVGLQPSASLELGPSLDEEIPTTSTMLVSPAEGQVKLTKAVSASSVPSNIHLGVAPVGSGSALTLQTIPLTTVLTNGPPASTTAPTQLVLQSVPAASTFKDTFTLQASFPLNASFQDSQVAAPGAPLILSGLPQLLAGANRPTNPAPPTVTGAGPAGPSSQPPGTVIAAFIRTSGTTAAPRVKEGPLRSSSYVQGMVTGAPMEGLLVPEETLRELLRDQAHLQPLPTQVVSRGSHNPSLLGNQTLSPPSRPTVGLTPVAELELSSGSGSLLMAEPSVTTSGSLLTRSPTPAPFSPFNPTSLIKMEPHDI

Sequence of ETV5 (P41161 whole entry): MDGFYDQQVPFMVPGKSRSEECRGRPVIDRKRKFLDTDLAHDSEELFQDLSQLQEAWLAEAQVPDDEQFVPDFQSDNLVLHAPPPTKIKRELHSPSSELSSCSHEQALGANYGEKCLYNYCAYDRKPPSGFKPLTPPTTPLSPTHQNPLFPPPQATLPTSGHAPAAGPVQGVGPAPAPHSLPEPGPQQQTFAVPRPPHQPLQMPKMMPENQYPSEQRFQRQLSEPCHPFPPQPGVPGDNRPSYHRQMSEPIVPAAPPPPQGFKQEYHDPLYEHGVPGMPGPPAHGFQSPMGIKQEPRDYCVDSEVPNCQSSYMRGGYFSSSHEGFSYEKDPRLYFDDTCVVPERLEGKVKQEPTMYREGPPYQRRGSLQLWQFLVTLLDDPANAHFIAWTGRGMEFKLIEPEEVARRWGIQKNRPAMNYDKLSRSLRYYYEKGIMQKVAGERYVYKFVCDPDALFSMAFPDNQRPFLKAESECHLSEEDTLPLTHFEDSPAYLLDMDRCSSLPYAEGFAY
Sequence of SPIB (Q01892 whole entry): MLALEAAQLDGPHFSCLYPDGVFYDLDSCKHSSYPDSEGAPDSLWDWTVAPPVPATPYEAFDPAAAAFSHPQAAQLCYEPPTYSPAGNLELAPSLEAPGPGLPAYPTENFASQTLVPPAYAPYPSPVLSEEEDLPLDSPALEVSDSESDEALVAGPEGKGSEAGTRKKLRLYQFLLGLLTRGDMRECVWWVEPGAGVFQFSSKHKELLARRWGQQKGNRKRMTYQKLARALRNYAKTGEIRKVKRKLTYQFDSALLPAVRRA
Sequence of ELF1 (P32519 whole entry): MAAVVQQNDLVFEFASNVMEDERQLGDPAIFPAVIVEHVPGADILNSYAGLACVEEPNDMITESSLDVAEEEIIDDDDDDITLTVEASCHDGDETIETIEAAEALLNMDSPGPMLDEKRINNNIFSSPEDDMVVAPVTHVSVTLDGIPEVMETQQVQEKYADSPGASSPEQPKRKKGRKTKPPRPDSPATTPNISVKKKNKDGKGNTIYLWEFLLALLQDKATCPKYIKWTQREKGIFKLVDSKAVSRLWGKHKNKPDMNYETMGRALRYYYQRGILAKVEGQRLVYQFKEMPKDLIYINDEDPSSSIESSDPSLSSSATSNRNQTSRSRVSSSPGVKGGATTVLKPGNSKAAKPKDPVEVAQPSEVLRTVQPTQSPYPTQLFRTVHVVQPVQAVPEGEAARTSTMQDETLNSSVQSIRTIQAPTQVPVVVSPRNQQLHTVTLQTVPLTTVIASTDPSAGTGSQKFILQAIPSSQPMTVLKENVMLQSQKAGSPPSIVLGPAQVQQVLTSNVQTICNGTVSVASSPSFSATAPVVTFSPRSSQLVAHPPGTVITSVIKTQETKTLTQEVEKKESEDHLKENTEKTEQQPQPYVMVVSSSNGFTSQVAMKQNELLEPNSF

For GTTGAC, the binding signal with ELK1 is 1.03 fold enrichment (6-mer frequency, TF over GST control); with GABPA, 1.19 fold enrichment (6-mer frequency, TF over GST control); in the assay with ERG it was 1.22 fold enrichment (6-mer frequency, TF over GST control); with ELF1 it was 1.2 fold enrichment (6-mer frequency, TF over GST control); with EHF, 1.17 fold enrichment (6-mer frequency, TF over GST control); with SPI1, 1.15 fold enrichment (6-mer frequency, TF over GST control). Moreover, the binding signal in the assay with SPIB was 1.22 fold enrichment (6-mer frequency, TF over GST control); in the assay with FEV it was 1.18 fold enrichment (6-mer frequency, TF over GST control); with ETV5, 1.01 fold enrichment (6-mer frequency, TF over GST control); with ELF4 it was 1.15 fold enrichment (6-mer frequency, TF over GST control).
